Results reported in PubChem BioAssay AID1421 (Emory University Molecular Libraries Screening Center, 2008).
About 140 (11%) of roughly 1,300 compounds were called active. How the calls were made is not given here. These entries were drawn from the full list. Potency and affinity values are given separately.

target: Prostaglandin E2 receptor EP2 subtype (Homo sapiens) (UniProt P43116); experiment: EP2 receptor modulators, dose response, cell-based, human EP2, PGE2 EC50 shift (AID 1421); conditions: EP2-expressing cells, PGE2 EC50 shift by compound; at 20 µM
Sequence (P43116 whole entry, looked up): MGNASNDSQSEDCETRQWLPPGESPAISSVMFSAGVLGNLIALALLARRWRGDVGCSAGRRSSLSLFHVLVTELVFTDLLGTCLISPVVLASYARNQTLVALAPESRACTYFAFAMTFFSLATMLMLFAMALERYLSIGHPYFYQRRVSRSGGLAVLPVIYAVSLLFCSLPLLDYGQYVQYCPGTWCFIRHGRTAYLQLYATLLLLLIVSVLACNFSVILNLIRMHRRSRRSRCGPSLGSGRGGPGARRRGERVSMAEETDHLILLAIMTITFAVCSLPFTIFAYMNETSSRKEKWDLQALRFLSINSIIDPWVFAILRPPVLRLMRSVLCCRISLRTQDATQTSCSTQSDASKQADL

**Q.** Which PGE2 EC50 with compound does the source give for Cc1ccccc1NC(=O)/C(=C/c1ccccc1)c1ccccc1 here?
**A.** 0.24 nM (inactive)

**Q.** CCc1ccccc1NC(=O)/C(=C/c1ccco1)c1ccccc1 was tested. Which PGE2 EC50 with compound did it give?
**A.** 0.16 nM (inactive)

**Q.** For O=C(O)COc1cccc(NC(=O)c2ccccc2)c1, which PGE2 EC50 with compound is on record?
**A.** 1.05 nM (inactive)

**Q.** With Nc1c(C(=O)NCc2ccccc2)c2nc3ccccc3nc2n1CCCN1CCOCC1 as the compound, how does the PGE2 EC50 with compound read?
**A.** 0.76 nM (inactive)

**Q.** Nc1c(C(=O)NCc2ccco2)c2nc3ccccc3nc2n1CCc1ccccc1 was tested. Which PGE2 EC50 with compound did it give?
**A.** 1.38 nM (inactive)

**Q.** With CCOC(=O)c1c(NC(=O)CN2CCCCC2)sc2c1CCN(C(=O)OCC)C2 as the compound, how does the PGE2 EC50 with compound read?
**A.** 0.83 nM (inactive)

**Q.** How did the PGE2 EC50 with compound turn out when CCCCNCC(=O)Nc1sc(C)c(C)c1C(=O)OCC was run?
**A.** 0.33 nM (inactive)

**Q.** How did the PGE2 EC50 with compound turn out when CCOC(=O)c1c(NC(=O)c2cccnc2)sc(C)c1C was run?
**A.** 0.31 nM (inactive)

**Q.** For CCOC(=O)c1c(NC(=O)c2ccoc2C)sc(C(=O)N(C)C)c1C, which PGE2 EC50 with compound is on record?
**A.** 0.6 nM (inactive)

**Q.** Cc1ccccc1-n1c(=O)[nH]c(=O)c2c(N)c(C(=O)c3ccc(Cl)cc3)sc21 was tested. Which PGE2 EC50 with compound did it give?
**A.** 0.74 nM (inactive)

**Q.** How did the PGE2 EC50 with compound turn out when S=c1[nH]nc(-c2ccco2)n1/N=C/c1ccc(Cl)cc1Cl was run?
**A.** 2.86 nM (inactive)

**Q.** For CCOP(=O)(c1ccccc1)c1nc(-c2ccccc2C)oc1N1CCCCC1 (stereo not given), which PGE2 EC50 with compound is on record?
**A.** 0.42 nM (inactive)

**Q.** With CSc1nc(Sc2ccccc2)c2ccccc2n1 as the compound, how does the PGE2 EC50 with compound read?
**A.** 0.21 nM (inactive)

**Q.** With C=CCSc1nc2ccccc2c(=O)n1Cc1ccccc1 as the compound, how does the PGE2 EC50 with compound read?
**A.** 0.31 nM (inactive)

**Q.** C=CCSc1nc2ccccc2n1S(=O)(=O)c1ccc(C)cc1 was tested. Which PGE2 EC50 with compound did it give?
**A.** 0.5 nM (inactive)

**Q.** With CCCC1=C(C(=O)OCC)C(c2cccs2)C(C#N)=C(N)O1 (stereo not given) as the compound, how does the PGE2 EC50 with compound read?
**A.** 0.32 nM (inactive)

**Q.** Which PGE2 EC50 with compound does the source give for CCCCCCn1c(COc2ccccc2F)nnc1SCC(=O)N1c2ccccc2NC(=O)C1(C)C here?
**A.** 0.69 nM (inactive)

**Q.** For COc1ccc(-n2c(COc3cccc4ccccc34)nnc2SCC(=O)NCc2ccco2)cc1, which PGE2 EC50 with compound is on record?
**A.** 0.72 nM (inactive)

**Q.** With CCOC(=O)c1sc2nc(C)nc(N3CCN(c4ncccn4)CC3)c2c1C as the compound, how does the PGE2 EC50 with compound read?
**A.** 0.7 nM (inactive)

**Q.** Cc1ccc(C(Sc2ccccc2)C(Cn2cncn2)C(=O)c2ccccc2)cc1 (stereo not given) was tested. Which PGE2 EC50 with compound did it give?
**A.** 0.38 nM (inactive)

**Q.** Cc1ccc(-c2cc3ccccc3nc2N2CCOCC2)cc1 was tested. Which PGE2 EC50 with compound did it give?
**A.** 0.38 nM (inactive)

**Q.** Which PGE2 EC50 with compound does the source give for Cc1ccc(-c2nc(P(=O)(c3ccccc3)c3ccccc3)c(N3CCOCC3)o2)cc1 here?
**A.** 0.39 nM (inactive)

**Q.** How did the PGE2 EC50 with compound turn out when Clc1ccc(-c2ccc(/C=N/Nc3cc(N4CCOCC4)nc(N4CCOCC4)n3)o2)cc1 was run?
**A.** 0.09 nM (inactive)

**Q.** How did the PGE2 EC50 with compound turn out when CC(C)c1ccc(/C=N/Nc2cc(N3CCOCC3)nc(N3CCOCC3)n2)cc1 was run?
**A.** 0.21 nM (inactive)

**Q.** How did the PGE2 EC50 with compound turn out when Cc1cccc(Oc2sc(C(=O)c3ccccc3)c(N)c2C#N)c1 was run?
**A.** 0.48 nM (inactive)

**Q.** C[C@H](C(=O)c1ccccc1)[C@@H](c1ccccc1)N1CCOCC1 was tested. Which PGE2 EC50 with compound did it give?
**A.** 0.33 nM (inactive)

**Q.** How did the PGE2 EC50 with compound turn out when Cc1ccc2[nH]c3c(=S)nc[nH]c3c2c1 was run?
**A.** 10.1 nM (inactive)

**Q.** Cc1cccc(CSc2ncnc3ccccc23)c1 was tested. Which PGE2 EC50 with compound did it give?
**A.** 0.37 nM (inactive)

**Q.** With CN(C)c1nc(-c2ccccc2)c2cnn(Cc3ccccc3)c2n1 as the compound, how does the PGE2 EC50 with compound read?
**A.** 0.17 nM (inactive)

**Q.** For CC1(c2ccccc2)CC(C)(C)N(C(=O)C2CCCO2)c2ccccc21 (stereo not given), which PGE2 EC50 with compound is on record?
**A.** 0.39 nM (inactive)

**Q.** Which PGE2 EC50 with compound does the source give for CCc1ccc2[nH]c(=O)c(CN(Cc3nnnn3C3CCCC3)C3CCCCC3)cc2c1 here?
**A.** 0.64 nM (inactive)

**Q.** With O=C(Nc1ccccc1-c1nc2ccccc2s1)c1ccc(Br)o1 as the compound, how does the PGE2 EC50 with compound read?
**A.** 0.41 nM (inactive)

**Q.** Which PGE2 EC50 with compound does the source give for O=C(Nc1ccccc1Oc1ccccc1)c1ccc(Br)o1 here?
**A.** 0.3 nM (inactive)

**Q.** With CCOC(=O)c1cnc2ccc(OCC)cc2c1N(C)Cc1ccccc1 as the compound, how does the PGE2 EC50 with compound read?
**A.** 0.07 nM (inactive)

**Q.** CCCCOc1ccccc1Cn1c(=O)oc2ccccc21 was tested. Which PGE2 EC50 with compound did it give?
**A.** 0.29 nM (inactive)

**Q.** For CCCOc1ccccc1Cn1c(=O)oc2ccc(C)cc21, which PGE2 EC50 with compound is on record?
**A.** 0.27 nM (inactive)

**Q.** Which PGE2 EC50 with compound does the source give for CC(C)NC(=S)N/N=C1\CCCCC1C1CCCCC1 (stereo not given) here?
**A.** 0.74 nM (inactive)

**Q.** Which PGE2 EC50 with compound does the source give for CCN(c1cccc(C)c1)S(=O)(=O)c1ccc2c3c(cccc13)C(=O)N2 here?
**A.** 0.94 nM (inactive)

**Q.** How did the PGE2 EC50 with compound turn out when C#CCn1c(S(=O)(=O)Cc2ccc(F)cc2)nc(-c2ccccc2)c1-c1ccccc1 was run?
**A.** 0.37 nM (inactive)

**Q.** O=C1COc2ccccc2N1Cc1ccccc1Cl was tested. Which PGE2 EC50 with compound did it give?
**A.** 0.31 nM (inactive)

**Q.** For CC1(C)OC(c2ccccc2)=C/C(=C/C=Nc2ccccc2)O1, which PGE2 EC50 with compound is on record?
**A.** 0.33 nM (inactive)

**Q.** How did the PGE2 EC50 with compound turn out when CCSC1=N/C(=C\c2ccccc2)C(=O)N1c1ccc(OC)cc1 was run?
**A.** 0.92 nM (inactive)

**Q.** For CCOc1ccc2cc(C#N)c(SCC(=O)NC(C)CC)nc2c1 (stereo not given), which PGE2 EC50 with compound is on record?
**A.** 0.8 nM (inactive)

**Q.** Which PGE2 EC50 with compound does the source give for CC(=O)c1cc(C#N)c(SCc2ccccc2)nc1C here?
**A.** 0.51 nM (inactive)

**Q.** For O=C(O)c1oc(C(=O)O)c(C(=O)O)c1C(=O)O, which PGE2 EC50 with compound is on record?
**A.** 0.58 nM (inactive)

**Q.** For C1=C(c2ccccc2)Nc2ccccc2N=C1c1ccccc1, which PGE2 EC50 with compound is on record?
**A.** 0.4 nM (inactive)

**Q.** CSc1nnc(-c2ccc(F)cc2)o1 was tested. Which PGE2 EC50 with compound did it give?
**A.** 1.06 nM (inactive)

**Q.** Which PGE2 EC50 with compound does the source give for CCOC(=O)CSc1nc(-c2ccccc2)nc2ccccc12 here?
**A.** 0.26 nM (inactive)

**Q.** Which PGE2 EC50 with compound does the source give for COC(=O)CSc1nc(-c2ccccc2)nc2ccccc12 here?
**A.** 0.22 nM (inactive)

**Q.** C=CCn1c(=O)c2c3c(sc2n2c(Nc4ccc(OC)cc4)nnc12)CCCC3 was tested. Which PGE2 EC50 with compound did it give?
**A.** 0.74 nM (inactive)

**Q.** With CCC(Sc1nc(-c2ccccc2)c(C#N)c(=O)[nH]1)C(=O)Nc1cc(C)on1 (stereo not given) as the compound, how does the PGE2 EC50 with compound read?
**A.** 3.58 nM (inactive)

**Q.** For Cc1cc2cc(CN(Cc3nnnn3C3CCCCC3)CC3CCCO3)c(=O)[nH]c2cc1C (stereo not given), which PGE2 EC50 with compound is on record?
**A.** 0.34 nM (inactive)

**Q.** Which PGE2 EC50 with compound does the source give for O=C(Cc1ccc(F)cc1)Nc1ccccc1Sc1ccccc1 here?
**A.** 0.23 nM (inactive)

**Q.** Which PGE2 EC50 with compound does the source give for Cc1ccccc1C(=O)Nc1ccccc1Sc1ccccc1 here?
**A.** 0.45 nM (inactive)

**Q.** Which PGE2 EC50 with compound does the source give for COCCCN(C(=O)c1ccco1)c1nc(-c2cc(OC)ccc2OC)cs1 here?
**A.** 0.27 nM (inactive)

**Q.** How did the PGE2 EC50 with compound turn out when CCCCc1nc2sc3c(SCC(=O)NCc4ccco4)ncnc3c2c2c1CCC2 was run?
**A.** 0.59 nM (inactive)

**Q.** How did the PGE2 EC50 with compound turn out when CCN(CC)C(=O)CN(c1cc2c(cc1OC)oc1ccccc12)S(=O)(=O)c1ccc(C)cc1 was run?
**A.** 0.39 nM (inactive)

**Q.** For Cc1cc2ccccc2nc1SCC(=O)NC1CCCCC1, which PGE2 EC50 with compound is on record?
**A.** 1.22 nM (inactive)

**Q.** Which PGE2 EC50 with compound does the source give for COc1ccc(-c2nc3c(c(=O)[nH]c(=O)n3Cc3ccccc3)n2Cc2ccccc2)cc1 here?
**A.** 0.28 nM (inactive)

**Q.** For COc1ccc(-c2nc3ccccc3n2Cc2ccccc2)cc1, which PGE2 EC50 with compound is on record?
**A.** 0.33 nM (inactive)
